Source: PubChem BioAssay (NCATS)
Records with an inconclusive call do not appear. Activity calls are given as the source filed them. Calls follow the shape of the dose curve; as a rule, active = well fitted curve in the direction sought with a large enough effect; inconclusive = small, poorly fitted or top-dose-only effect, or another doubt; inactive = no such curve, though single readings can be large; an effect the other way counts as inactive or inconclusive.

What was measured:
[1] = Quantitative High-Throughput drug screen in 47 multiple myeloma cell lines against the NCATS MIPE library collection: KMS27_JCRB cell viability assay (AID 1918970); also: nearly all actives have a fitted effect of over 30% in size; also: potency is read from the fitted curve at half-maximal effect
Method in brief: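 Luminescent ATP read-out (CellTiter-Glo, 5 min at room temperature) after 48 h compound exposure of 500 KMS27_JCRB cells per well; DMSO wells define full viability and media-only wells zero.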

[2] = Quantitative High-Throughput drug screen in 47 multiple myeloma cell lines against the NCATS MIPE library collection: KMS12BM_JCRB cell viability assay (AID 1918971); also: nearly all actives have a fitted effect of over 35% in size; also: potency is read from the fitted curve at half-maximal effect
Method in brief: (§1)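 Inhibition of cell viability is measured here. Each line was plated at 500 cells per well, treated with MIPE 4.0 drugs, kept 48 hours at 37C, then assayed for ATP content by CellTiter-Glo luminescence.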

[3] = Quantitative High-Throughput drug screen in 47 multiple myeloma cell lines against the NCATS MIPE library collection: KMS26_JCRB cell viability assay (AID 1918975); also: nearly all actives have a fitted effect of over 45% in size; also: potency is read from the fitted curve at half-maximal effect
Method in brief: as §1

[4] = Quantitative High-Throughput drug screen in 47 multiple myeloma cell lines against the NCATS MIPE library collection: MOLP8_DSMZ cell viability assay (AID 1918977); also: nearly all actives have a fitted effect of over 45% in size; also: potency is read from the fitted curve at half-maximal effect
Method in brief: (§2)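 Viability after 48 h drug exposure was measured as ATP-dependent luminescence. Cells, 500 per well, sat at 37 °C under 5% CO2; DMSO wells set 100%, media-only wells 0%.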

[5] = Quantitative High-Throughput drug screen in 47 multiple myeloma cell lines against the NCATS MIPE library collection: NCIH929_DSMZ cell viability assay (AID 1918978); also: nearly all actives have a fitted effect of over 35% in size; also: potency is read from the fitted curve at half-maximal effect
Method in brief: as §2

[6] = Quantitative High-Throughput drug screen in 47 multiple myeloma cell lines against the NCATS MIPE library collection: MM1R_ATCC cell viability assay (AID 1918981); also: nearly all actives have a fitted effect of over 35% in size; also: potency is read from the fitted curve at half-maximal effect
Method in brief: as §2

[7] = Quantitative High-Throughput drug screen in 47 multiple myeloma cell lines against the NCATS MIPE library collection: LP1_DSMZ cell viability assay (AID 1918982); also: nearly all actives have a fitted effect of over 35% in size
Method in brief: as §2

[8] = Quantitative High-Throughput drug screen in 47 multiple myeloma cell lines against the NCATS MIPE library collection: KMS28PE_JCRB cell viability assay (AID 1918983); also: nearly all actives have a fitted effect of over 35% in size; also: potency is read from the fitted curve at half-maximal effect
Method in brief: as §2

[9] = Quantitative High-Throughput drug screen in 47 multiple myeloma cell lines against the NCATS MIPE library collection: OPM1_PLB cell viability assay (AID 1918989); also: nearly all actives have a fitted effect of over 40% in size; also: potency is read from the fitted curve at half-maximal effect
Method in brief: as §2

[10] = Quantitative High-Throughput drug screen in 47 multiple myeloma cell lines against the NCATS MIPE library collection: KMS12PE_JCRB cell viability assay (AID 1918972); also: nearly all actives have a fitted effect of over 30% in size; also: potency is read from the fitted curve at half-maximal effect
Method in brief: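 qHTS of the MIPE 4.0 collection: 500 myeloma cells/well, 48 h drug exposure at 37C in 5% CO2, then CellTiter-Glo for 5 min at room temperature before luminescence reading.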

[11] = Quantitative High-Throughput drug screen in 47 multiple myeloma cell lines against the NCATS MIPE library collection: KMS20_JCRB cell viability assay (AID 1918973); also: nearly all actives have a fitted effect of over 45% in size; also: potency is read from the fitted curve at half-maximal effect
Method in brief: (§3)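 We plated 500 myeloma cells per well, pinned in MIPE 4.0 compounds, and incubated for 48 hours at 37C. ATP was then quantified with CellTiter-Glo, with DMSO and media-only wells defining 100% and 0%.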

[12] = Quantitative High-Throughput drug screen in 47 multiple myeloma cell lines against the NCATS MIPE library collection: OCIMY1_PLB cell viability assay (AID 1918979); also: nearly all actives have a fitted effect of over 35% in size; also: potency is read from the fitted curve at half-maximal effect
Method in brief: as §2

[13] = Quantitative High-Throughput drug screen in 47 multiple myeloma cell lines against the NCATS MIPE library collection: KMS34_JCRB cell viability assay (AID 1918985); also: nearly all actives have a fitted effect of over 40% in size; also: potency is read from the fitted curve at half-maximal effect
Method in brief: as §2

[14] = Quantitative High-Throughput drug screen in 47 multiple myeloma cell lines against the NCATS MIPE library collection: SKMM1_PLB cell viability assay (AID 1919863); settings: SKMM1 myeloma viability, CellTiter-Glo ATP, 48 h; viability: active compounds read low; also: nearly all actives have a fitted effect of over 35% in size; also: potency is read from the fitted curve at half-maximal effect
Method in brief: as §2

[15] = Quantitative High-Throughput drug screen in 47 multiple myeloma cell lines against the NCATS MIPE library collection: OCIMY7_PLB cell viability assay (AID 1918987); also: nearly all actives have a fitted effect of over 65% in size; also: potency is read from the fitted curve at half-maximal effect
Method in brief: as §2

[16] = Quantitative High-Throughput drug screen in 47 multiple myeloma cell lines against the NCATS MIPE library collection: OCIMY5_PLB cell viability assay (AID 1918988); also: nearly all actives have a fitted effect of over 65% in size; also: potency is read from the fitted curve at half-maximal effect
Method in brief: as §2

[17] = Quantitative High-Throughput drug screen in 47 multiple myeloma cell lines against the NCATS MIPE library collection: KMS21BM_JCRB cell viability assay (AID 1918974); settings: ATP luminescence, 48 h; viability: at 45.8 µM (top of the series) unless noted; also: potency is read from the fitted curve at half-maximal effect
Method in brief: as §3

[18] = Quantitative High-Throughput drug screen in 47 multiple myeloma cell lines against the NCATS MIPE library collection: MMM1_PLB cell viability assay (AID 1918976)
Method in brief: as §2

[19] = Quantitative High-Throughput drug screen in 47 multiple myeloma cell lines against the NCATS MIPE library collection: MM1S_ATCC cell viability assay (AID 1918980); also: nearly all actives have a fitted effect of over 45% in size; also: potency is read from the fitted curve at half-maximal effect
Method in brief: as §2

[20] = Quantitative High-Throughput drug screen in 47 multiple myeloma cell lines against the NCATS MIPE library collection: L363_DSMZ cell viability assay (AID 1918984); also: nearly all actives have a fitted effect of over 40% in size; also: potency is read from the fitted curve at half-maximal effect
Method in brief: as §2

CCC[C@@H]1C[C@@H](C(=O)N[C@@H]([C@H]2O[C@H](SC)[C@H](O)[C@@H](O)[C@H]2O)[C@@H](C)O)N(C)C1
active: Potency [2] 2.64 µM
inactive: Potency [1] | Potency [3] | Potency [4] | Potency [5] | Potency [6] | Potency [7] | Potency [8] | Potency [9]

N=C(N=C(N)N)N1CCOCC1
inactive: Potency [1] | Potency [10] | Potency [11] | Potency [5] | Potency [12] | Potency [7] | Potency [8] | Potency [13] | Potency [9] | viability [14] 125%

CCCc1cc(=O)[nH]c(=S)[nH]1
inactive: Potency [2] | Potency [10] | Potency [3] | Potency [4] | Potency [5] | Potency [8] | Potency [13] | Potency [15] | Potency [16] | Potency [9] | viability [14] 115%

O=C(O)c1cccc(-c2noc(-c3ccccc3F)n2)c1
inactive: Potency [5] | Potency [12] | Potency [13] | Potency [9]
active: Potency [2] 16.6 µM | viability [17] 121% | Potency [18] 2.35 µM | Potency [8] 14.8 µM | Potency [16] 9.35 µM | Potency [14] 9.35 µM

CC(=O)O[C@H]1C(=O)[C@@]2(C)C([C@H](OC(=O)c3ccccc3)[C@]3(O)C[C@H](OC(=O)[C@H](O)[C@@H](NC(=O)c4ccccc4)c4ccccc4)C(C)=C1C3(C)C)[C@]1(OC(C)=O)CO[C@@H]1C[C@@H]2O (stereo partly specified)
active: Potency [18] 14.8 µM | Potency [12] 0.0187 µM | Potency [14] 0.0033 µM
inactive: Potency [2] | Potency [3] | Potency [4] | Potency [5] | Potency [19] | Potency [6] | Potency [7] | Potency [8] | Potency [16]

c1ccc2[nH]c(-c3cscn3)nc2c1
inactive: Potency [2] | Potency [11] | Potency [4] | Potency [5] | Potency [6] | Potency [7] | Potency [8] | Potency [13] | Potency [15] | Potency [16] | Potency [9] | viability [14] 120%

CC1(C)NC(=O)N(c2ccc([N+](=O)[O-])c(C(F)(F)F)c2)C1=O
active: Potency [8] 16.6 µM | Potency [16] 8.33 µM
inactive: Potency [1] | Potency [10] | Potency [4] | Potency [5] | Potency [12] | Potency [9]

CNC[C@@H](O)[C@@H](O)[C@H](O)[C@H](O)CO
inactive: Potency [1] | Potency [3] | Potency [4] | Potency [5] | Potency [12] | Potency [7] | Potency [8] | Potency [13] | Potency [9]

NCCCCNCCCN
active: Potency [2] 20.9 µM | Potency [3] 3.72 µM | Potency [18] 10.5 µM | Potency [4] 4.18 µM | Potency [5] 18.7 µM | Potency [12] 10.5 µM | Potency [19] 3.32 µM | Potency [6] 2.96 µM | Potency [13] 9.35 µM | Potency [15] 10.5 µM | Potency [16] 14.8 µM | Potency [9] 23.5 µM | Potency [14] 20.9 µM

Cc1nc(Nc2ncc(C(=O)Nc3c(C)cccc3Cl)s2)cc(N2CCN(CCO)CC2)n1
active: Potency [1] 10.5 µM | Potency [11] 0.332 µM | Potency [17] 209 nM | Potency [20] 1.32 µM | Potency [13] 0.59 µM | Potency [16] 0.743 µM | Potency [9] 0.833 µM

CCCCN(CCCC)CCC(O)c1cc2c(Cl)cc(Cl)cc2c2cc(C(F)(F)F)ccc12 (stereo unspecified)
active: Potency [2] 20.9 µM | Potency [8] 23.5 µM | Potency [16] 11.8 µM | Potency [9] 18.7 µM
inactive: Potency [10] | Potency [3] | Potency [12] | Potency [19] | Potency [20]

O=C(O)CCNC(=O)c1ccc(N=Nc2ccc(O)c(C(=O)O)c2)cc1
inactive: Potency [1] | Potency [10] | Potency [5] | Potency [12] | Potency [6] | Potency [7] | Potency [8] | Potency [13] | Potency [9]
active: Potency [19] 8.33 µM

COCCCN1CCC(NC(=O)c2cc(Cl)c(N)c3c2OCC3)CC1
inactive: Potency [8] | Potency [13]
active: Potency [1] 18.7 µM | Potency [10] 16.6 µM | Potency [20] 20.9 µM

CN(C)[C@@H](CCOc1cccc2ccccc12)c1ccccc1
inactive: Potency [1] | Potency [12]
active: Potency [11] 14.8 µM | Potency [18] 20.9 µM | Potency [5] 20.9 µM | Potency [8] 20.9 µM | Potency [13] 20.9 µM | Potency [16] 20.9 µM | Potency [9] 16.6 µM

Cc1ccc(C(=O)c2cc(O)c(O)c([N+](=O)[O-])c2)cc1
inactive: Potency [12] | Potency [7] | Potency [8] | Potency [13]
active: Potency [1] 23.5 µM | Potency [19] 20.9 µM | Potency [20] 16.6 µM
